Laboratory results as given in publication PMC12529666, “Dysregulation of AGO2-miRNA dynamics underlies the AGO2-associated Lessel–Kreienkamp syndrome”.
Where a chain is given by its changes, count along the chain named.

B1: ACACTTCG (ssRNA)
RNA 1: GAGUUCUACAGUCCGACGAUCCCAACACACUUCGCACCUGGAAUUCUCGGGUGCCAA
RNA 2: UGGAGUGUGACAAUGGUGUUUG
DNA 1: GATCGTCGGACTGTAGAACTC
DNA 2: TTGGCACCCGAGAATTCCA
modifications: constant regions annealed to DNA blockers; guide miR-122 5' phosphate
B2: GTGTTCTG (ssRNA)
RNA 1: B1 RNA 1 with A27G, C28U, A29G, C30U, U32C, C33U
RNA 2: UGGAGUGUGACAAUGGUGUUUG
DNA 1: GATCGTCGGACTGTAGAACTC
DNA 2: TTGGCACCCGAGAATTCCA
modifications: constant regions annealed to DNA blockers; guide miR-122 5' phosphate
B3: GCGCTTCG (ssRNA)
RNA 1: B1 RNA 1 with A27G, A29G
RNA 2: UGGAGUGUGACAAUGGUGUUUG
DNA 1: GATCGTCGGACTGTAGAACTC
DNA 2: TTGGCACCCGAGAATTCCA
modifications: constant regions annealed to DNA blockers; guide miR-122 5' phosphate
B4: GCGTTCTG (ssRNA)
RNA 1: B1 RNA 1 with A27G, A29G, C30U, U32C, C33U
RNA 2: UGGAGUGUGACAAUGGUGUUUG
DNA 1: GATCGTCGGACTGTAGAACTC
DNA 2: TTGGCACCCGAGAATTCCA
modifications: constant regions annealed to DNA blockers; guide miR-122 5' phosphate
B5: ATATTTTG (ssRNA)
RNA 1: B1 RNA 1 with C28U, C30U, C33U
RNA 2: UGGAGUGUGACAAUGGUGUUUG
DNA 1: GATCGTCGGACTGTAGAACTC
DNA 2: TTGGCACCCGAGAATTCCA
modifications: constant regions annealed to DNA blockers; guide miR-122 5' phosphate
B6: GTGCCCTG (ssRNA)
RNA 1: B1 RNA 1 with A27G, C28U, A29G, U31C, U32C, C33U
RNA 2: UGGAGUGUGACAAUGGUGUUUG
DNA 1: GATCGTCGGACTGTAGAACTC
DNA 2: TTGGCACCCGAGAATTCCA
modifications: constant regions annealed to DNA blockers; guide miR-122 5' phosphate
B7: GCGTCTCG (ssRNA)
RNA 1: B1 RNA 1 with A27G, A29G, C30U, U31C
RNA 2: UGGAGUGUGACAAUGGUGUUUG
DNA 1: GATCGTCGGACTGTAGAACTC
DNA 2: TTGGCACCCGAGAATTCCA
modifications: constant regions annealed to DNA blockers; guide miR-122 5' phosphate
B8: ACATCTCG (ssRNA)
RNA 1: B1 RNA 1 with C30U, U31C
RNA 2: UGGAGUGUGACAAUGGUGUUUG
DNA 1: GATCGTCGGACTGTAGAACTC
DNA 2: TTGGCACCCGAGAATTCCA
modifications: constant regions annealed to DNA blockers; guide miR-122 5' phosphate
B9: GTATCCCG (ssRNA)
RNA 1: B1 RNA 1 with A27G, C28U, C30U, U31C, U32C
RNA 2: UGGAGUGUGACAAUGGUGUUUG
DNA 1: GATCGTCGGACTGTAGAACTC
DNA 2: TTGGCACCCGAGAATTCCA
modifications: constant regions annealed to DNA blockers; guide miR-122 5' phosphate
B10: GCACTTCG (ssRNA)
RNA 1: B1 RNA 1 with A27G
RNA 2: UGGAGUGUGACAAUGGUGUUUG
DNA 1: GATCGTCGGACTGTAGAACTC
DNA 2: TTGGCACCCGAGAATTCCA
modifications: constant regions annealed to DNA blockers; guide miR-122 5' phosphate
B11: ACGCCCCG (ssRNA)
RNA 1: B1 RNA 1 with A29G, U31C, U32C
RNA 2: UGGAGUGUGACAAUGGUGUUUG
DNA 1: GATCGTCGGACTGTAGAACTC
DNA 2: TTGGCACCCGAGAATTCCA
modifications: constant regions annealed to DNA blockers; guide miR-122 5' phosphate
B12: GTGTTCCG (ssRNA)
RNA 1: B1 RNA 1 with A27G, C28U, A29G, C30U, U32C
RNA 2: UGGAGUGUGACAAUGGUGUUUG
DNA 1: GATCGTCGGACTGTAGAACTC
DNA 2: TTGGCACCCGAGAATTCCA
modifications: constant regions annealed to DNA blockers; guide miR-122 5' phosphate
B13: ATATCCTG (ssRNA)
RNA 1: B1 RNA 1 with C28U, C30U, U31C, U32C, C33U
RNA 2: UGGAGUGUGACAAUGGUGUUUG
DNA 1: GATCGTCGGACTGTAGAACTC
DNA 2: TTGGCACCCGAGAATTCCA
modifications: constant regions annealed to DNA blockers; guide miR-122 5' phosphate
B14: ATGCCCTG (ssRNA)
RNA 1: B1 RNA 1 with C28U, A29G, U31C, U32C, C33U
RNA 2: UGGAGUGUGACAAUGGUGUUUG
DNA 1: GATCGTCGGACTGTAGAACTC
DNA 2: TTGGCACCCGAGAATTCCA
modifications: constant regions annealed to DNA blockers; guide miR-122 5' phosphate
B15: ATATCCCG (ssRNA)
RNA 1: B1 RNA 1 with C28U, C30U, U31C, U32C
RNA 2: UGGAGUGUGACAAUGGUGUUUG
DNA 1: GATCGTCGGACTGTAGAACTC
DNA 2: TTGGCACCCGAGAATTCCA
modifications: constant regions annealed to DNA blockers; guide miR-122 5' phosphate
B16: ATGTCTTG (ssRNA)
RNA 1: B1 RNA 1 with C28U, A29G, C30U, U31C, C33U
RNA 2: UGGAGUGUGACAAUGGUGUUUG
DNA 1: GATCGTCGGACTGTAGAACTC
DNA 2: TTGGCACCCGAGAATTCCA
modifications: constant regions annealed to DNA blockers; guide miR-122 5' phosphate
B17: ATGTTCTA (ssRNA)
RNA 1: B1 RNA 1 with C28U, A29G, C30U, U32C, C33U, G34A
RNA 2: UGGAGUGUGACAAUGGUGUUUG
DNA 1: GATCGTCGGACTGTAGAACTC
DNA 2: TTGGCACCCGAGAATTCCA
modifications: constant regions annealed to DNA blockers; guide miR-122 5' phosphate
B18: GCGTCTTG (ssRNA)
RNA 1: B1 RNA 1 with A27G, A29G, C30U, U31C, C33U
RNA 2: UGGAGUGUGACAAUGGUGUUUG
DNA 1: GATCGTCGGACTGTAGAACTC
DNA 2: TTGGCACCCGAGAATTCCA
modifications: constant regions annealed to DNA blockers; guide miR-122 5' phosphate
B19: GTGTCCTG (ssRNA)
RNA 1: B1 RNA 1 with A27G, C28U, A29G, C30U, U31C, U32C, C33U
RNA 2: UGGAGUGUGACAAUGGUGUUUG
DNA 1: GATCGTCGGACTGTAGAACTC
DNA 2: TTGGCACCCGAGAATTCCA
modifications: constant regions annealed to DNA blockers; guide miR-122 5' phosphate
B20: GCATTCCG (ssRNA)
RNA 1: B1 RNA 1 with A27G, C30U, U32C
RNA 2: UGGAGUGUGACAAUGGUGUUUG
DNA 1: GATCGTCGGACTGTAGAACTC
DNA 2: TTGGCACCCGAGAATTCCA
modifications: constant regions annealed to DNA blockers; guide miR-122 5' phosphate
B21: GTATCCTG (ssRNA)
RNA 1: B1 RNA 1 with A27G, C28U, C30U, U31C, U32C, C33U
RNA 2: UGGAGUGUGACAAUGGUGUUUG
DNA 1: GATCGTCGGACTGTAGAACTC
DNA 2: TTGGCACCCGAGAATTCCA
modifications: constant regions annealed to DNA blockers; guide miR-122 5' phosphate
B22: ACGCTTTA (ssRNA)
RNA 1: B1 RNA 1 with A29G, C33U, G34A
RNA 2: UGGAGUGUGACAAUGGUGUUUG
DNA 1: GATCGTCGGACTGTAGAACTC
DNA 2: TTGGCACCCGAGAATTCCA
modifications: constant regions annealed to DNA blockers; guide miR-122 5' phosphate
B23: GCGTTTTG (ssRNA)
RNA 1: B1 RNA 1 with A27G, A29G, C30U, C33U
RNA 2: UGGAGUGUGACAAUGGUGUUUG
DNA 1: GATCGTCGGACTGTAGAACTC
DNA 2: TTGGCACCCGAGAATTCCA
modifications: constant regions annealed to DNA blockers; guide miR-122 5' phosphate

Key:
Experiment in all cases: RNA Bind-n-Seq (nitrocellulose filter binding and sequencing); miR-122 guide loaded in AGO2; 60 min incubation; 30 mM Tris pH 8.0, 100 mM potassium acetate, 2 mM magnesium acetate, 0.5 mM TCEP, 0.005% NP-40, 0.01 mg/ml yeast tRNA; 3 nM AGO2-miR-122, 100 nM RNA library; 60; high values mean tight binding
Conditions in all cases: protein: recombinant; tags: His6 (N-terminal, pFastBac HTA)
[1] = target: AGO2 L192P (Homo sapiens, UniProt Q9UKV8 1-859, L192P;S387D;S824A;S828D;S831D;S834A)
Outline: (§1)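 Fold enrichment is each target's read fraction divided by its read fraction in the input library. Sf9 insect cells expressed His-tagged AGO2 from baculovirus; the protein was loaded with a synthetic guide RNA and purified by Ni-NTA and a biotinylated capture oligo. The bound RNA was extracted, reverse-transcribed, barcode-amplified and sequenced on Illumina.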

[2] = target: AGO2 A367P (Homo sapiens, UniProt Q9UKV8 1-859, A367P;S387D;S824A;S828D;S831D;S834A)
Outline: as §1

[3] = target: AGO2 T357M (Homo sapiens, UniProt Q9UKV8 1-859, T357M;S387D;S824A;S828D;S831D;S834A)
Outline: as §1

[4] = target: AGO2 F182del (Homo sapiens, UniProt Q9UKV8 1-859, S387D;S824A;S828D;S831D;S834A;del182-182)
Outline: as §1

AGO2 F182del, sequence (Q9UKV8 other isoform, or with tags, fused parts or gaps S387D;S824A;S828D;S831D;S834A;del182-182): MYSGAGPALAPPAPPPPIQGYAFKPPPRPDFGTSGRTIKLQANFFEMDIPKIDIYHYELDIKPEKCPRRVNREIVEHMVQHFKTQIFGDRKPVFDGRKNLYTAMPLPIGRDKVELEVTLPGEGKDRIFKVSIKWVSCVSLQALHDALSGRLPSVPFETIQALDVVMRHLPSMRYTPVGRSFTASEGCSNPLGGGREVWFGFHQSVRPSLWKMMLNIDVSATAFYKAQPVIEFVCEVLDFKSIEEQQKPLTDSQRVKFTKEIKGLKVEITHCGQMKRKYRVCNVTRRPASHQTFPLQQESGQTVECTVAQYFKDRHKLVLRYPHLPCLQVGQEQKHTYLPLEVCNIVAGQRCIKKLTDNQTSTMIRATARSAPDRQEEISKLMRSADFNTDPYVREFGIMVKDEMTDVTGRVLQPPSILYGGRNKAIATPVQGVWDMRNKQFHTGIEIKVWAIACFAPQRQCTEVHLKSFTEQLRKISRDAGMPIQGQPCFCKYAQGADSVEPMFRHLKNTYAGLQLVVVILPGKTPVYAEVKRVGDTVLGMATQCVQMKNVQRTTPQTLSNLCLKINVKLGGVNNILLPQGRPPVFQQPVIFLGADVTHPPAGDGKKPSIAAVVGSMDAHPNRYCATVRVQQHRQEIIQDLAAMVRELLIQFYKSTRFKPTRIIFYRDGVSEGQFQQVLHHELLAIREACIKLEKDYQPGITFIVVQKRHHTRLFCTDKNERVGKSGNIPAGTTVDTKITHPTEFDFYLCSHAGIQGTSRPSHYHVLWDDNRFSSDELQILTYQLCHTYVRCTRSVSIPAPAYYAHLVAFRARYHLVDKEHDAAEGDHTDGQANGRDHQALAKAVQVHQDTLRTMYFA
AGO2 A367P, sequence (Q9UKV8 whole entry A367P/S387D/S824A/S828D/S831D/S834A): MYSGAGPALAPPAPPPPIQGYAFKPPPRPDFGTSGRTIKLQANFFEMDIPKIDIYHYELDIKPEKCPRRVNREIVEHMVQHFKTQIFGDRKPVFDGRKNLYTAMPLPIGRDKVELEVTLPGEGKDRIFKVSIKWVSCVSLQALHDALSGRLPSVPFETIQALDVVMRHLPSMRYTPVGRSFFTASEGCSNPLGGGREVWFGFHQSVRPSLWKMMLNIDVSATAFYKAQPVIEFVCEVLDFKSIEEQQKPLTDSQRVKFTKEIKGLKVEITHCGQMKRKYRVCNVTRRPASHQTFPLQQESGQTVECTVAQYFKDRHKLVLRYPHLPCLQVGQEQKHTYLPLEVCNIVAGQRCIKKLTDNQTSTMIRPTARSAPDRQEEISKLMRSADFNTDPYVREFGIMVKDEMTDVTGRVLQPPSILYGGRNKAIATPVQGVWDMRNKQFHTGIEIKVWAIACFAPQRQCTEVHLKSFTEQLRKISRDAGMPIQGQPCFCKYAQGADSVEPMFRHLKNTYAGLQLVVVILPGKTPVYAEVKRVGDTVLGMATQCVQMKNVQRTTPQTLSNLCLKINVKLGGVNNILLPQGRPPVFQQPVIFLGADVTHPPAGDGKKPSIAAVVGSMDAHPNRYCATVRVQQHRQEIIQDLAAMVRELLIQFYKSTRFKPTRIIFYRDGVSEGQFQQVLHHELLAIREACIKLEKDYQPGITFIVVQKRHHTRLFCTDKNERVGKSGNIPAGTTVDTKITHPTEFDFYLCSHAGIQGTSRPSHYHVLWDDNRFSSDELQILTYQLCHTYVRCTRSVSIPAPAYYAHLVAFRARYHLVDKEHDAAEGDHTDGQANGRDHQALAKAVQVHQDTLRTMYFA
AGO2 L192P, sequence (Q9UKV8 whole entry L192P/S387D/S824A/S828D/S831D/S834A): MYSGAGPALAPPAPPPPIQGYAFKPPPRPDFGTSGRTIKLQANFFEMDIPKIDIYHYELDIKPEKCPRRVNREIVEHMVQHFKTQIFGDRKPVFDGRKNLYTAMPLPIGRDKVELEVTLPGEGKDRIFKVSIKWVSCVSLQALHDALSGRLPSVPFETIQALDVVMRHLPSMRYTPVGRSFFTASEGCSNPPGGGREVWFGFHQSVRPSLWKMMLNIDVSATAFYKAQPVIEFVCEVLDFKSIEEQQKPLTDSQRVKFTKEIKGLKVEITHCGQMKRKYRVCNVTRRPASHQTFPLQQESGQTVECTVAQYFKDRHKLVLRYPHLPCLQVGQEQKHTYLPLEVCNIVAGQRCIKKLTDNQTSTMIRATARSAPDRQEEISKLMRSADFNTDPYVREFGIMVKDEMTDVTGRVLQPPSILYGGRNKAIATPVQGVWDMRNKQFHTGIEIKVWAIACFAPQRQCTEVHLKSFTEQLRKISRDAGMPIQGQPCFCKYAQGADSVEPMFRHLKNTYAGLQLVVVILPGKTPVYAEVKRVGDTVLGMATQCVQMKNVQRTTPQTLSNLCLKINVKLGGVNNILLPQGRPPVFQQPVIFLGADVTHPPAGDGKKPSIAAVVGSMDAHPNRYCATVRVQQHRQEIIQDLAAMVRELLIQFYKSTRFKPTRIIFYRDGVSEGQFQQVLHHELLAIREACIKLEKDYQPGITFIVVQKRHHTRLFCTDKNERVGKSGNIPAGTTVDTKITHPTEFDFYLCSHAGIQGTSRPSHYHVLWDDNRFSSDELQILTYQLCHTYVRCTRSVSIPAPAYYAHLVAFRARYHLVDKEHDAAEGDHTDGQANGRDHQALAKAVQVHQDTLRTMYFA
AGO2 T357M, sequence (Q9UKV8 whole entry T357M/S387D/S824A/S828D/S831D/S834A): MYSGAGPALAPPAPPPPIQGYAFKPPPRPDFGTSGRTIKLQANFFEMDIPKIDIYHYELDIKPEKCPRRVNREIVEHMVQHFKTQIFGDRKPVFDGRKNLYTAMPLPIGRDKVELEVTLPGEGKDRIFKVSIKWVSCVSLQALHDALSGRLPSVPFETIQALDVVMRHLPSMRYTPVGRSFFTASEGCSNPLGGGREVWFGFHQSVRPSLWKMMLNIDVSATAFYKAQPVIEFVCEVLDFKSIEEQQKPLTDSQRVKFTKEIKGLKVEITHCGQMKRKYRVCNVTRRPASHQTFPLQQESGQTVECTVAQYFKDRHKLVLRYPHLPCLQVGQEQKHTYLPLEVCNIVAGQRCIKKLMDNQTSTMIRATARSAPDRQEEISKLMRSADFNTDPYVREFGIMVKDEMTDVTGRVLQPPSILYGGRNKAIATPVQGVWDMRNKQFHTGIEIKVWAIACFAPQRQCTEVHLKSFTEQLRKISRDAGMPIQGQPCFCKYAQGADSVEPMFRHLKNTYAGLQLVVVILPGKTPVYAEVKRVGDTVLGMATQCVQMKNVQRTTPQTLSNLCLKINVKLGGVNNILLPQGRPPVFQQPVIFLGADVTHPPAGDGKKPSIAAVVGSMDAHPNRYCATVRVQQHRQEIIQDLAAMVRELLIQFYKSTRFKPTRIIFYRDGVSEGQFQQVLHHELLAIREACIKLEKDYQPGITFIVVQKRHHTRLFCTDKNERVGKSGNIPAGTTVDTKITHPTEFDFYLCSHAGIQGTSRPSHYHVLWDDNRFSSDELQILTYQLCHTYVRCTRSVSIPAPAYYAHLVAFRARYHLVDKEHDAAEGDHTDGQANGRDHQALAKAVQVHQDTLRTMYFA

| Binder | binding signal [1] | binding signal [2] | binding signal [3] | binding signal [4] |
| --- | --- | --- | --- | --- |
| B1 | 0.433 fold enrichment over input | 0.201 fold enrichment over input | 0.541 fold enrichment over input | 0.152 fold enrichment over input |
| B2 | 0.352 fold enrichment over input | 0.132 fold enrichment over input | 0.47 fold enrichment over input |  |
| B3 | 0.354 fold enrichment over input | 0.148 fold enrichment over input | 0.531 fold enrichment over input |  |
| B4 | 0.348 fold enrichment over input | 0.135 fold enrichment over input | 0.496 fold enrichment over input |  |
| B5 | 0.369 fold enrichment over input | 0.149 fold enrichment over input | 0.584 fold enrichment over input |  |
| B6 | 0.425 fold enrichment over input | 0.161 fold enrichment over input | 0.581 fold enrichment over input |  |
| B7 | 0.345 fold enrichment over input | 0.138 fold enrichment over input | 0.498 fold enrichment over input |  |
| B8 | 0.347 fold enrichment over input | 0.134 fold enrichment over input | 0.37 fold enrichment over input |  |
| B9 | 0.354 fold enrichment over input | 0.122 fold enrichment over input | 0.399 fold enrichment over input |  |
| B10 | 0.348 fold enrichment over input | 0.147 fold enrichment over input | 0.471 fold enrichment over input |  |
| B11 | 0.391 fold enrichment over input | 0.155 fold enrichment over input | 0.524 fold enrichment over input |  |
| B12 | 0.408 fold enrichment over input | 0.144 fold enrichment over input | 0.544 fold enrichment over input |  |
| B13 | 0.349 fold enrichment over input |  | 0.475 fold enrichment over input |  |
| B14 | 0.377 fold enrichment over input | 0.137 fold enrichment over input | 0.463 fold enrichment over input |  |
| B15 | 0.335 fold enrichment over input |  | 0.422 fold enrichment over input |  |
| B16 | 0.357 fold enrichment over input | 0.128 fold enrichment over input | 0.449 fold enrichment over input |  |
| B17 | 0.469 fold enrichment over input | 0.206 fold enrichment over input | 0.606 fold enrichment over input | 0.182 fold enrichment over input |
| B18 | 0.395 fold enrichment over input | 0.141 fold enrichment over input | 0.547 fold enrichment over input |  |
| B19 | 0.335 fold enrichment over input | 0.124 fold enrichment over input | 0.452 fold enrichment over input |  |
| B20 | 0.436 fold enrichment over input | 0.171 fold enrichment over input | 0.548 fold enrichment over input |  |
| B21 | 0.337 fold enrichment over input | 0.123 fold enrichment over input | 0.449 fold enrichment over input |  |
| B22 | 0.468 fold enrichment over input | 0.195 fold enrichment over input | 0.588 fold enrichment over input | 0.135 fold enrichment over input |
| B23 | 0.362 fold enrichment over input | 0.136 fold enrichment over input | 0.536 fold enrichment over input |  |
